PubChem BioAssay AID1457 (National Center for Advancing Translational Sciences (NCATS), 2008)
The whole screen tested about 210,000 compounds, of which about 730 (0.35%) were called active. Another 1% or so got no clear call; they are omitted. Calls come from the whole dose curve; as a rule, active = well fitted inhibition curve with a large enough effect; inconclusive = small, poorly fitted or top-dose-only effect; inactive = no such curve, though single readings can be large or run the other way. The entries come from a sample that favours actives as a whole.

Test: qHTS Assay for Identifying the Cell-Membrane Permeable IMPase Inhibitors: Potentiation with Lithium;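 note: IP1 builds up when IMPase is blocked and the TR-FRET signal falls; nearly all actives have a fitted effect of over 50% in size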;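 for activity, negative = IMPase inhibition: plate controls were basal vehicle for no effect and high inhibitor control for full effect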
Details: CHO-M1 cells, IP1 TR-FRET (IP-One), carbachol + lithium; series mostly up to 59.4 µM; activity, negative = IMPase inhibition: at the top concentration
In short: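 Lithium-sensitised IP1 accumulation assay; M1-expressing CHO cells treated 30 min at 37C with compound. Competitive antibody detection by time-resolved FRET followed a 10 min room-temperature lysis step.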
Potency is the fitted concentration of half-maximal effect.

activity, negative = IMPase inhibition, inactive:
CC(C)=CCN1CCC2(CCc3ccccc32)CC1 -23.8%, O=C(Nc1ccc(Sc2ccc(Br)cc2)cc1)c1ccco1 6.53% [at 38.3 µM], COc1ccc(CC(=O)Nc2ccc(C(=O)NC(C)(C)C)cc2)cc1 -3.58%, Cc1ccc(C(=O)c2c(NC(=O)c3ccncc3)sc3c2CCCC3)cc1 42.5% [at 38.3 µM], NC(=O)c1sc(-c2ccsc2)cc1N -15.1%, C=CC1=C2C=C(C3CC3)N(CC(C)C)C=C2C(=O)C(C)(OC(=O)c2ccco2)C1=O (stereo not given) 7.37%, CCOC(=O)c1c(C)[nH]c2c1-c1ccccc1C(=O)C2=O 12.6%, COC(=O)C(C(=O)OC)[C@@H](NC=O)c1ccccc1 8.25%, COC(=O)c1sc(=S)n(-c2ccccc2)c1N 25.7% [at 38.3 µM], COC(=O)C1=C(C(=O)OC)[C@@H]2N(C)c3ccccc3[C@@]23C[C@@H](C(=O)OC)N(S(=O)(=O)c2ccc(Br)cc2)C3=N1 2.46%, Cc1ccc(NC(=O)O[C@@H]2C(=O)c3cc(Br)ccc3O[C@H]2c2ccc3c(c2)OCO3)cc1Br 9.18%, O=C(COC(=O)c1ccccc1)Nc1ccccc1Sc1ccccc1 2.86%, CNc1nccc(-c2ccc(Cl)cc2)c1C#N -2.1%, Cc1ccc2nc(-c3ccccn3)cc(C(=O)Nc3ccc4c(c3)OCO4)c2c1 4.54%, CCCCS(=O)(=O)N1C2=NC(C(=O)OC)=C(C(=O)OC)[C@@H]3N(Cc4ccccc4)c4ccccc4[C@]23C[C@H]1C(=O)OC 6.96%, CCOC(=O)C1=NO[C@@]2(C=C(Br)C(=O)[C@H]3O[C@H]32)C1 15.8%, Cc1ccc2cc(C#N)c(SCC(=O)NCC3CCCO3)nc2c1C (stereo not given) -16.1% [at 38.3 µM], Cc1ccc(C)c(S(=O)(=O)N2CC(=O)Nc3ccccc32)c1 21.6% [at 38.3 µM], COc1cc(OC)c2c(-c3cccc(-c4cccc(N)c4)c3)cc(=O)oc2c1 16.6%

Potency, inactive:
CC(Nc1oc(-c2ccccc2)nc1-c1ccccc1)c1ccccc1 (stereo not given), C=CCOC(=O)NC(c1ccc(F)c(F)c1)C(C(=O)COC)C(=O)OC (stereo not given)

Potency, active:
CCN(CC)C(=O)c1sc2nc(-c3ccccc3)ccc2c1N 10 µM, COCCCN1C(=O)C(=O)/C(=C(/O)c2ccc3c(c2)CC(C)O3)C1c1cccnc1 (stereo not given) 8.91 µM, O=C(NCc1cccs1)c1cc(-c2ccccn2)nc2ccc(Br)cc12 6.31 µM, Cc1nc2cc(NC(=O)CSc3nc4c(C)cccc4cc3C#N)ccc2s1 11.2 µM
